Legend:
Settings in all cases: concentration: 1 μM, replicates: in singlicate; n = 1
CHEK1 = tested on: CHEK1
CHEK2 = tested on: CHEK2
CIT = tested on: CIT
CLK1 = tested on: CLK1
CLK2 = tested on: CLK2
CLK3 = tested on: CLK3
CLK4 = tested on: CLK4
CSF1R-autoinhibited = tested on: CSF1R-autoinhibited
CSF1R = tested on: CSF1R
CSK = tested on: CSK
CSNK1A1L = tested on: CSNK1A1L
CSNK1A1 = tested on: CSNK1A1
CSNK1D = tested on: CSNK1D
CSNK1E = tested on: CSNK1E
CSNK1G1 = tested on: CSNK1G1
CSNK1G2 = tested on: CSNK1G2
CSNK1G3 = tested on: CSNK1G3
CSNK2A1 = tested on: CSNK2A1
CSNK2A2 = tested on: CSNK2A2
CTK = tested on: T1, CTK
T1 construct: gene MATK
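Also: KINOMEscan kinase panel screen.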

SMILES | %Inh (CHEK1) [%] | %Inh (CHEK2) [%] | %Inh (CIT) [%] | %Inh (CLK1) [%] | %Inh (CLK2) [%] | %Inh (CLK3) [%] | %Inh (CLK4) [%] | %Inh (CSF1R-autoinhibited) [%] | %Inh (CSF1R) [%] | %Inh (CSK) [%] | %Inh (CSNK1A1L) [%] | %Inh (CSNK1A1) [%] | %Inh (CSNK1D) [%] | %Inh (CSNK1E) [%] | %Inh (CSNK1G1) [%] | %Inh (CSNK1G2) [%] | %Inh (CSNK1G3) [%] | %Inh (CSNK2A1) [%] | %Inh (CSNK2A2) [%] | %Inh (CTK) [%]
Cc1ccc(C(=O)NCC(N)=O)cc1-n1c(C)cc(OCc2ccc(F)cc2F)c(Br)c1=O | 17 | 9 | 8 | 0 | 0 | 3 | 12 | 0 | 16 | 0 | 26 | 25 | 19 | 0 | 22 | 10 | 8 | 0 | 0 | 0
Cc1cccc(-c2nc(-c3ccc(S(C)(=O)=O)cc3)sc2-c2ccncc2)c1 | 0 | 1 | 9 | 0 | 0 | 0 | 11 | 0 | 9 | 8 | 9 | 18 | 16 | 36 | 0 | 20 | 0 | 0 | 14 | 0
CN(C(=O)c1ccc(-c2cc(-c3c[nH]nc3-c3ccccn3)ccn2)cc1)C1CCOCC1 [GW810083] | 0 | 12 | 5 | 23 | 0 | 0 | 0 | 31 | 20 | 0 | 8 | 37 | 29 | 42 | 5 | 0 | 0 | 0 | 0 | 5
Cc1c2ccc(N(C)c3ccnc(Nc4cccc(S(N)(=O)=O)c4)n3)cc2nn1Cc1ccccc1.Cl.Cl [GW787226] | 0 | 8 | 6 | 0 | 12 | 0 | 0 | 64 | 100 | 9 | 0 | 15 | 0 | 0 | 0 | 0 | 0 | 0 | 1 | 26
Cc1cn2c(=O)cc(N3CCOCC3)nc2n1Cc1cccc(Cl)c1Cl [GSK2334006] | 25 | 0 | 17 | 35 | 0 | 11 | 26 | 0 | 5 | 0 | 29 | 48 | 43 | 45 | 17 | 6 | 26 | 11 | 18 | 0
CC(C)(C)n1cnc2c(N)ncnc21 [SKF-97359] | 0 | 2 | 32 | 14 | 0 | 0 | 11 | 28 | 0 | 0 | 16 | 40 | 0 | 39 | 0 | 0 | 2 | 0 | 0 | 21
O=C1Cc2cc(Nc3nc(NCc4cccc(S(=O)(=O)C(F)(F)F)c4)ncc3C(F)(F)F)ccc2N1 | 0 | 0 | 0 | 0 | 0 | 0 | 0 | 0 | 9 | 3 | 0 | 12 | 0 | 0 | 11 | 0 | 0 | 12 | 5 | 5
NS(=O)(=O)CCc1cccc(Nc2nccc(-c3c(-c4cccc(NC(=O)c5c(F)cccc5F)c4)nn4ccccc34)n2)c1 [GSK336735] | 4 | 0 | 53 | 27 | 10 | 100 | 21 | 21 | 99.7 | 97.5 | 7 | 0 | 33 | 90.4 | 14 | 5 | 19 | 9 | 9 | 0
